Assay results taken from PubChem BioAssay (NCI).
Several values for one entry are separate records, joined by “and”; a condition that tells them apart may be missing. Equal values may be shown once. About 83,000 compounds went through this panel and 20% of them were active in at least one assay; those are over-represented in the sample as a whole.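 Assay: single dose, 48 h. Readout: percent growth (0 = no net growth; negative = cell death). Active: <10.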 Activity calls are given as the source filed them.

Legend:
Assay in all cases: NCI-60 one-dose screen, 48 h (100 = growth as untreated, 0 = no growth, -100 = all killed)
HCT-15 colon = conditions: 10 µM
HT29 colon = conditions: 10 µM
SNB-75 CNS = conditions: 10 µM
SNB-19 CNS = conditions: 10 µM
U251 CNS = conditions: 10 µM
PC-3 prostate = conditions: 10 µM
SK-MEL-5 melanoma = conditions: 10 µM
UACC-62 melanoma = conditions: 10 µM unless noted
SK-MEL-28 melanoma = conditions: 10 µM
LOX IMVI melanoma = conditions: 10 µM

Compound: Oc1c(I)cc(I)cc1I
- growth (HCT-15 colon): 108% (inactive)
- growth (HT29 colon): 107% (inactive)
- growth (SNB-75 CNS): 87.9% (inactive)
- growth (SNB-19 CNS): 96.3% (inactive)
- growth (U251 CNS): 106% (inactive)
- growth (PC-3 prostate): 93.1% (inactive)
- growth (SK-MEL-5 melanoma): 98.1% (inactive)
- growth (UACC-62 melanoma): 102% (inactive)
- growth (SK-MEL-28 melanoma): 101% (inactive)

Compound: Oc1c(Cl)cc(Cl)c2ccccc12.[Cu+2]
- growth (HCT-15 colon): 99.5% (inactive)
- growth (HT29 colon): 92.5% (inactive)
- growth (SNB-75 CNS): 91% (inactive)
- growth (SNB-19 CNS): 121% (inactive)
- growth (U251 CNS): 108% (inactive)
- growth (PC-3 prostate): 88.4% (inactive)
- growth (SK-MEL-5 melanoma): 90.5% (inactive)
- growth (LOX IMVI melanoma): 37.7% (inactive)
- growth (SK-MEL-28 melanoma): 116% (inactive)

Compound: CC1CCC2(OC1)OC1C(O)C3C4CCC5CC(OC6OC(CO)C(OC7OC(CO)C(O)C(OC8OCC(O)C(O)C8O)C7OC7OC(CO)C(O)C(OC8OC(CO)C(O)C(O)C8O)C7O)C(O)C6O)C(O)CC5(C)C4CCC3(C)C1C2C (configuration not stated)
- growth (HCT-15 colon): 37.3% (inactive)
- growth (HT29 colon): -40.5% (active)
- growth (SNB-75 CNS): -32% (active)
- growth (SNB-19 CNS): -71.7% (active)
- growth (U251 CNS): -51.1% (active)
- growth (PC-3 prostate): -93.4% (active)
- growth (SK-MEL-5 melanoma): -62.2% (active)
- growth (LOX IMVI melanoma): -69.8% (active)

Compound: COc1cc2c(cc1OC)C13CCN4CC5=CCOC6CC(=O)N2C1C6C5CC43 (configuration not stated)
- growth (HCT-15 colon): 103% (inactive) and 109% (inactive)
- growth (HT29 colon): 122% (inactive) and 111% (inactive)
- growth (SNB-75 CNS): 97.8% (inactive) and 111% (inactive)
- growth (SNB-19 CNS): 105% (inactive) and 111% (inactive)
- growth (U251 CNS): 98% (inactive) and 98.4% (inactive)
- growth (PC-3 prostate): 94.8% (inactive) and 40% (inactive)
- growth (SK-MEL-5 melanoma): 92.9% (inactive) and 91.1% (inactive)
- growth (UACC-62 melanoma): 104% (inactive) and 88.1% (inactive)
- growth (LOX IMVI melanoma): 101% (inactive) and 97.4% (inactive)
- growth (SK-MEL-28 melanoma): 114% (inactive) and 105% (inactive)

Compound: COC12C(COC(N)=O)C3=C(C(=O)C(C)=C(N)C3=O)N1CC1C2N1C (configuration not stated)
- growth (HCT-15 colon): 33.2% (inactive)
- growth (HT29 colon): 8.04% (active)
- growth (SNB-75 CNS): 32.9% (inactive)
- growth (SNB-19 CNS): 39.1% (inactive)
- growth (U251 CNS): 43% (inactive)
- growth (PC-3 prostate): 47% (inactive)
- growth (SK-MEL-5 melanoma): 11.6% (inactive)
- growth (LOX IMVI melanoma): 28.3% (inactive)

Compound: O=C(CCl)Nc1ccc(Cl)cc1
- growth (HCT-15 colon): 37.2% (inactive)
- growth (HT29 colon): 41.2% (inactive)
- growth (SNB-75 CNS): 62.4% (inactive)
- growth (SNB-19 CNS): 79.1% (inactive)
- growth (U251 CNS): 0.303% (active)
- growth (PC-3 prostate): 62.9% (inactive)
- growth (SK-MEL-5 melanoma): 30.3% (inactive)
- growth (UACC-62 melanoma): 47.1% (inactive)
- growth (LOX IMVI melanoma): 38.3% (inactive)
- growth (SK-MEL-28 melanoma): 69.5% (inactive)

Compound: CC(=O)Nc1c2sscc-2n(C)c1=O
- growth (HCT-15 colon): -100% (active)
- growth (HT29 colon): -76.2% (active)
- growth (SNB-75 CNS): -98.3% (active)
- growth (SNB-19 CNS): -100% (active)
- growth (U251 CNS): -100% (active)
- growth (PC-3 prostate): -95.9% (active)
- growth (SK-MEL-5 melanoma): -100% (active)
- growth (LOX IMVI melanoma): -98.3% (active)

Compound: O=C1CCC(=O)N1SC(Cl)(Cl)Cl
- growth (HCT-15 colon): 107% (inactive)
- growth (HT29 colon): 102% (inactive)
- growth (SNB-75 CNS): 92.1% (inactive)
- growth (SNB-19 CNS): 103% (inactive)
- growth (U251 CNS): 118% (inactive)
- growth (PC-3 prostate): 91.2% (inactive)
- growth (SK-MEL-5 melanoma): 99.5% (inactive)
- growth (LOX IMVI melanoma): 108% (inactive)
- growth (SK-MEL-28 melanoma): 107% (inactive)

Compound: [O-][n+]1ccccc1S
- growth (HCT-15 colon): 32.8% (inactive)
- growth (HT29 colon): 4.75% (active)
- growth (SNB-75 CNS): 56.5% (inactive)
- growth (SNB-19 CNS): 59.9% (inactive)
- growth (U251 CNS): 29.9% (inactive)
- growth (PC-3 prostate): 30.8% (inactive)
- growth (SK-MEL-5 melanoma): 48.9% (inactive)
- growth (LOX IMVI melanoma): 1.84% (active)
- growth (SK-MEL-28 melanoma): 34.1% (inactive)

Compound: O=[P+](O)c1ccccc1
- growth (HCT-15 colon): 108% (inactive)
- growth (HT29 colon): 118% (inactive)
- growth (SNB-75 CNS): 97.4% (inactive)
- growth (SNB-19 CNS): 106% (inactive)
- growth (U251 CNS): 104% (inactive)
- growth (PC-3 prostate): 93.6% (inactive)
- growth (SK-MEL-5 melanoma): 106% (inactive)
- growth (UACC-62 melanoma): 105% (inactive)
- growth (LOX IMVI melanoma): 102% (inactive)
- growth (SK-MEL-28 melanoma): 104% (inactive)

Compound: O=C(CBr)Nc1ccccc1
- growth (HCT-15 colon): 55.6% (inactive)
- growth (HT29 colon): 103% (inactive)
- growth (SNB-75 CNS): 100% (inactive)
- growth (SNB-19 CNS): 94.9% (inactive)
- growth (U251 CNS): 91.6% (inactive)
- growth (PC-3 prostate): 95.2% (inactive)
- growth (SK-MEL-5 melanoma): 97.3% (inactive)
- growth (LOX IMVI melanoma): 9.08% (active)
- growth (SK-MEL-28 melanoma): 113% (inactive)

Compound: Cc1cc(C)c(C[N+](C)(C)C)c(C)c1C
- growth (HCT-15 colon): 7.64% (active)
- growth (HT29 colon): 3.52% (active)
- growth (SNB-75 CNS): 8.87% (active)
- growth (SNB-19 CNS): 16.1% (inactive)
- growth (U251 CNS): 1.76% (active)
- growth (PC-3 prostate): 14.3% (inactive)
- growth (SK-MEL-5 melanoma): 5.57% (active)
- growth (LOX IMVI melanoma): -28.2% (active)
- growth (SK-MEL-28 melanoma): -9.07% (active)

Compound: O=[N+]([O-])/C=C/c1ccc(Cl)cc1[N+](=O)[O-]
- growth (HCT-15 colon): -37.1% (active)
- growth (HT29 colon): -91.6% (active)
- growth (SNB-75 CNS): 55.4% (inactive)
- growth (SNB-19 CNS): 71.8% (inactive)
- growth (U251 CNS): -39.8% (active)
- growth (PC-3 prostate): 46.4% (inactive)
- growth (SK-MEL-5 melanoma): 81.4% (inactive)
- growth (LOX IMVI melanoma): -94.1% (active)
- growth (SK-MEL-28 melanoma): 85% (inactive)
